Laboratory results as given in PubChem BioAssay AID588855 (National Center for Advancing Translational Sciences (NCATS), 2011).
Out of some 410,000 compounds screened, about 5,000 (1.2%) were called active. Inconclusive results (about 13%) are left out. The call rests on the fitted dose curve; in most records, active means well fitted inhibition curve with a large enough effect; inconclusive means small, poorly fitted or top-dose-only effect; inactive means no such curve, though single readings can be large or run the other way. The sample as a whole holds a higher share of actives than the screen did.

Assay: qHTS for Inhibitors of TGF-b; further: nearly all actives have a fitted effect of over 65% in size
Details: HepG2 CAGA-GFP TGF-b/SMAD3 reporter, GFP fluorescence, 18 h, TGF-beta stimulated, 500 pg/mL final; series mostly up to 46.1 µM; activity, negative = inhibition: at the top concentration
How it was run: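 Inhibition was scored as loss of TGF-beta-induced (500 pg/mL final, 18 hours, 37 degrees C) GFP in HEPG2 cells carrying a CAGA-GFP reporter, in DMEM with 1% FBS. Well GFP was summed per cell; Activity was normalised to unstimulated and stimulated DMSO wells, then concentration-response fitting.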
On the % scale 0 is the no-effect control and ±100 the full control effect; potency means the concentration at half of the fitted maximal effect.

activity, negative = inhibition, inactive:
O=C(NCCCN1CCCCC1)c1ccc2c(c1)NC(=O)C(N1CCOCC1)S2 (configuration not stated) -0.157%
CN1C(=O)c2[nH]nc(-c3ccc(F)cc3)c2C1c1ccccn1 (configuration not stated) -0.168%
CC(=O)c1ccc(N2CCN(C3C(=O)c4ccccc4N3C(C)=O)CC2)cc1 (configuration not stated) 0%
Cc1cccc(C(=O)Nc2nnc(S(=O)(=O)N3CCCCCC3)s2)c1 -24.8%
CC(=O)c1ccc(NC(=O)Nc2ccc([N+](=O)[O-])cc2C)cc1 3.93%
COc1ccccc1NC(=S)NC(=O)C(C)C -9.88%
COc1ccc(CNc2nc(-c3ccc(Cl)cc3)nn2S(=O)(=O)c2ccc(C)cc2)cc1 -14.6%
CCOC(=O)CNC(=O)/C(=C\c1ccc(F)cc1)NC(=O)c1ccccc1 5.26%
O=C(NC1CCN(Cc2ccccc2)CC1)c1cc(Br)c(Br)[nH]1 -7.55%
CC(C)=CC(=O)Nc1nnc(-c2ccc(F)cc2)s1 -2.71%
CN(C)C(CNC(=O)c1ccc(OCc2cn3ccccc3n2)cc1)c1ccco1 (configuration not stated) 9.62%
COc1c(Cl)cc(Cl)cc1C(=O)Nc1cccc2cccnc12 17.3%
CC1CC(C)CN(c2oc(-c3ccc(OCc4ccc(Cl)cc4)cc3)nc2C#N)C1 (configuration not stated) -2.03%
Cc1cccc(-c2nnc(SC(C)C(=O)Nc3ccccc3)n2C)c1 (configuration not stated) -24.7%
COc1ccc(NC(=O)C(=O)NCc2ccco2)cc1 4.07%
COC(=O)c1ccc(NC(=O)c2cccc3c2C(=O)N(C2CCCCC2)C3)cc1 6.39%
Cc1ccc(-c2nnc(SCc3ccccc3C)o2)cc1 -13.1%
CNCCCOc1cc2nc(N3CCCN(C)CC3)nc(NC3CCN(C)CC3)c2cc1OC 22%
Cc1ccc(OCCOc2cccc(/C=N/NC(N)=O)c2)cc1 0%
COc1ccc(CNC(=O)c2cc3c(s2)-c2ccccc2OC3)cc1 3.78%
Cc1c(C(=O)N(C)C)sc2c1c(=O)n(-c1ccc(F)cc1)c(=O)n2CC(=O)N(C)c1ccccc1 9.55%
CCc1cccc(CC)c1NC(=S)NCc1ccc2[nH]c(C)cc2c1 -7.74%
CCOC(=O)CCC(NC(=O)c1ccc(CNc2nc3cc(C(F)(F)F)ccc3nc2C(=O)OCC)cc1)C(=O)OCC (configuration not stated) 0%
Cc1ccc(-n2ncc(C(=O)NC3CC3)c2C2CCN(C(=O)OC(C)(C)C)CC2)c(C)c1 3.65%
CCOC(=O)c1ccc(NC(=O)CC2C(=O)N(c3ccccc3)C(=O)N2Cc2cccs2)cc1 (configuration not stated) -2.46%
CCc1ccc(OCCCn2c(CCCNC(=O)C3CCCCC3)nc3ccccc32)cc1 1.56%
COc1cc(NC(=O)c2nc3ccccc3nc2C)cc(OC)c1OC 25.6%
COc1ccc(-n2c(SC)nc3sc4c(c3c2=O)CCN(C(C)=O)C4)cc1 -23.2%
CCCCN(C)CCCNC(=O)CN1N=C(c2ccc(OC)cc2)CCC1=O 0%
CCC(=O)N1CCc2cc(S(=O)(=O)NC(Cc3ccccc3)C(=O)NCc3ccc(C)cc3)ccc21 (configuration not stated) -28.1%
COc1ccccc1N1CCN(C2C(=O)c3ccccc3N2C(C)=O)CC1 (configuration not stated) 0%
CCCCNC(=O)C1CCCN(c2nnc(C)c3c(C)n(-c4ccc(Cl)cc4)nc23)C1 (configuration not stated) -36.1%
O=C(Nc1ccc2nc(SCCOc3ccccc3Cl)sc2c1)c1ccco1 -17.7%
CNC(=O)COc1ccc(S(=O)(=O)Nc2ccccc2)cc1 3.64%
COc1ccccc1NC(=O)c1oc2ccccc2c1NC(=O)COc1ccccc1OC 6.75%
CCOC(=O)c1ccc(NC2=CC(c3ccc(OCC)cc3)N(c3ccc(C(=O)OCC)cc3)C2=O)cc1 (configuration not stated) 11.5%
CCOC(=O)c1cnc2c(C)cc(C)cc2c1Nc1ccc(N2CCOCC2)cc1 -6.96%
CCOC(=O)CN1CCC(c2ccccc2)CC1 -5.44%
CCc1ccccc1N1CC(c2nc3ccccc3n2CCCCOc2ccccc2)CC1=O (configuration not stated) -0.426%
CCc1nc2c(OCc3ccc(C(=O)OC)cc3)cccn2c1N(C)C(=O)C(C)C -7.08%
CCOc1cc(C2C(C(=O)Nc3ccc(OC)cc3)=C(C)Nc3nc(SC)nn32)ccc1O (configuration not stated) 0.0326%
Cc1ccc(-c2noc(-c3nnn(-c4cccc(C(F)(F)F)c4)c3N)n2)cc1 9.38%
Cc1ccc(C)c(N2CCN(C(c3ccccc3)c3nnc(-c4ccccc4)o3)CC2)c1 (configuration not stated) -6.53%
COC(=O)c1nc(NC(=O)c2ccc(C(C)(C)C)cc2)n[nH]1 -3.02%
Cc1ccc(C)c(N2CCN(C(=O)CCc3c(C)nc4c(c3C)c(=O)n(C)c(=O)n4C)CC2)c1 -24.3%
CCCN(CCC)S(=O)(=O)c1ccc(C(=O)Nc2sc3c(c2C(=O)OC)CCN(CC)C3)cc1 -14.9%
CCCCN1C(=O)C(C)=C(C)C1OCCc1ccc(OC)c(OC)c1 (configuration not stated) -21.6%
COc1cccc(CN2CCc3nc(SCC(=O)Nc4ccccc4)[nH]c(=O)c3C2)c1 0.442%
Cc1cc(Nc2cccc(C(F)(F)F)c2)nc2ccc(NC(=O)c3ccc(=O)[nH]c3)cc12 -3.23%
COCCN(CCOC)S(=O)(=O)c1ccc(C(=O)Nc2nc3c(s2)CCc2ccccc2-3)cc1 -15.9%
COc1ccc(CC(N)c2csc(NC(=O)Nc3ccc(C(C)C)cc3)n2)cc1 (configuration not stated) -98.2%
CCOc1ccc(S(=O)(=O)c2cn(Cc3ccccc3)c3ccc(OCC)cc3c2=O)cc1 -14.2%
CCN(CC)C(=O)C1=C(C)N(Cc2ccc(F)cc2)C(=O)C(CC(=O)NCc2cccc3ccccc23)C1 (configuration not stated) -3.47%
CCN(CC)C(=O)[C@H]1CC(CC(=O)NCc2ccco2)C(=O)N2CCc3c([nH]c4ccccc34)[C@]12C (some centres not stated) -5.13%
Cc1cc(C)n(C(=O)CCNC(=O)c2ccccc2Cl)n1 -15%
CO[C@H]1O[C@@H]2O[C@@]3(C)CC[C@@H]4[C@@H](C)CC[C@@H]([C@H]1C)[C@@]24OO3 13%
COc1ccc(CCNC(=O)CCCCn2c(=O)c3ccccc3n(Cc3ccccc3)c2=O)cc1OC 4.39%
Cc1ccccc1CSc1nc2c([nH]c3ccccc32)c(=O)n1C -9.83%
CCOc1ccc(NC(=O)c2cnn(-c3ccccc3)c2-n2cccc2)cc1 -1.27%
O=C(OCC(=O)N1CCN(C(=O)c2ccco2)CC1)c1c(Cl)cccc1Cl -17.9%
O=C(c1cnn2c1NC(=C1CC1)C=C2C(F)F)N1CCc2ccccc2C1 -8.04%
Cc1ccc(CN2CCC(CNC(=O)c3cnn(-c4ccc(C)cc4)c3C3CCN(C(=O)OC(C)(C)C)CC3)CC2)cc1 -19.3%
CCn1c(=O)c(=O)n(CC)c2cc(S(=O)(=O)N3CCc4ccccc43)ccc21 8.33%
Cc1cc(C)cc(NC(=O)CCCc2nc(-c3ccccc3Cl)no2)c1 -1.85%
Cc1ccc(S(=O)(=O)/N=S(\C)C(C)C)cc1 (configuration not stated) 26%
COc1cccc(C(=O)CC(=O)C(=O)Nc2ccc([N+](=O)[O-])cc2C)c1 -5.79%
COc1ccc(CNC(=O)CCc2c(C)nn(-c3ccc(N4CCCC4)nn3)c2C)cc1 -14%
CC(C)(C)SCCNC(=O)c1cccc([N+](=O)[O-])c1 9.19%
CCCCNC(=O)Cn1c(SCc2cccc(Cl)c2)nc2ccncc21 -13.9%
CCOC(=O)N1CCN(c2cc(C)c([N+](=O)[O-])cc2F)CC1 7.48%
COC(c1ccccc1)(c1ccccc1)C(Oc1nc(C)cc(C)n1)C(=O)O (configuration not stated) 16.7%
Cc1ccc(-n2ncc3c(NCCCn4ccnc4)ncnc32)cc1Cl -20.8%
CCOC(=O)c1ccc(NC(=O)c2nc(SCc3ccc(F)cc3)ncc2Cl)cc1 -12.1%
Cc1cccc(C(=O)NC(=S)N(C)C2CCCCC2)c1 0%
CCCNC(=O)C1CCN(c2nc3ccc(C)cc3[nH]2)CC1 -3.16%
COc1ccccc1N1CCN(c2ncnc3onc(-c4ccc(F)cc4)c23)CC1 -2.19%
CCCn1c(=N)c(C(=O)NCc2ccccc2)cc2c(=O)n3cccc(C)c3nc21 86.4%

Potency, active:
CCCOc1ccc(-c2cccc(NS(=O)(=O)c3ccccc3)c2)nn1 10 µM
Fc1cccc(Cc2c(-c3cccc(Cl)c3)nc3ccc(Br)cn23)c1 14.1 µM
COc1ccccc1NC(=O)/C=C/C(N)=O 12.6 µM
CCNS(=O)(=O)c1ccc(NC(=O)Nc2cccc(C(F)(F)F)c2)cc1 12.6 µM
COc1ccc(C(=O)NCC(=O)N/N=C/c2ccc([N+](=O)[O-])s2)cc1OC 11.2 µM
Cc1cccc(NS(=O)(=O)c2ccc(-c3cnc(C4CC4)o3)cc2)c1 11.2 µM
Cc1cccc(NC(=O)c2ccc([N+](=O)[O-])o2)c1 11.2 µM
COc1ccc2c(c1)Cc1sc(NC(=O)c3ccccc3Br)nc1-2 7.08 µM
Cc1nc(-c2ccccc2)sc1C(=O)/C=C/c1ccccc1 10 µM
CCN(CC)CCNC(=O)Cn1ncc2c3ccccc3n(Cc3ccccc3C)c2c1=O 14.1 µM
Cc1ccnc(NC(=O)C2CCN(S(=O)(=O)c3c(C)c(C)cc(C)c3C)CC2)c1 11.2 µM
COc1ccc(CNC(=O)C[C@H]2C[C@H](C(=O)N3CCOCC3)[C@@]3(CCC4CCCC4)c4[nH]c5ccc(Cl)cc5c4CCN3C2=O)cc1OC 1.78 µM
CCOC(=O)c1c(S(=O)(=O)NCC(=O)Nc2ccc(Cl)c(C(F)(F)F)c2)c(C)n(C)c1C 11.2 µM
CNc1nc(Nc2ccc(C)c(Cl)c2)nc(N)c1[N+](=O)[O-] 11.2 µM
Clc1cccc(N=C2NN=C(c3ccc4c(c3)OCCO4)CS2)c1 10 µM
CCCCCCCCNS(=O)(=O)CCNC1CCCCC1 17.8 µM
CCOc1ccc2nc(N(CCCN(C)C)C(=O)c3ccc(C(=O)c4ccccc4)cc3)sc2c1 22.4 µM
COc1ccc(S(=O)(=O)NCCCCOc2ccc(Cl)cc2)cc1 12.6 µM
Cc1cccc(NC(=O)c2nc(S(=O)(=O)Cc3ccccc3)ncc2Cl)c1 3.98 µM
Cc1cccc2sc(N(CCCN(C)C)C(=O)CCS(=O)(=O)c3ccccc3)nc12 3.16 µM
Fc1ccc(C(Nc2ccc(Cl)c(C(F)(F)F)c2)c2nnc(-c3ccccc3)o2)cc1 (configuration not stated) 10 µM
CCOC(=O)c1c(C)[nH]c2c1-c1ccccc1C(=O)C2=O 1.26 µM
Cc1ccccc1NCC(=O)N/N=C\c1ccc([N+](=O)[O-])s1 11.2 µM
C=C1C(=O)[C@]23C[C@H]1CCC2[C@@]1(C)C(C[C@@H]3O)[C@](C)(C(=O)O)CC[C@@H]1O (some centres not stated) 10 µM
N/C(=N\S(=O)(=O)c1cc(C(F)(F)F)cc(C(F)(F)F)c1)c1cccs1 12.6 µM
